Measurements reported in PubChem BioAssay.
Several values for one entry are separate records, joined by “and”; a condition that tells them apart may be missing. Equal values may be shown once. Activity calls are given as the source filed them.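 How the source made its calls, unless noted: active means compounds whose cell count with miR-34 switched on is under 0.7 times the count with it off; inactive means the rest.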

What was measured:
[1] = sensitizers of A549 cells to miR-34 induction, primary screen, imaging, A549 dox-inducible miR-34, nuclei and caspase counts (AID 1347080); details: A549 miR-34 inducible, Hoechst nuclei count, 48 h
[2] = survival rescue of mitochondrial mutant cells in low glucose, primary screen, MELAS cybrids, Rieske KO mouse fibroblasts, CellTiter-Glo (AID 1508586;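 active means mean z-score across replicates of 1.96 or higher in either the MELAS or the Rieske mutant cell line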;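 further: z relative to plate mean and SD of compound and empty wells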)
[3] = viability rescue of complex I mutant cybrids, primary screen, cell-based, galactose medium, ATP luminescence (AID 1645843;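 active means z-score of at least 1.8 in each of two replicates, scored against plate mean and spread of sample wells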;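 further: positive z means more ATP and so rescue of galactose-driven cybrid death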); details: complex I mutant cybrid cells, 72 h, stronger effect = higher value
[4] = LFS_MB_P medulloblastoma growth inhibition, cell-based, chromothripsis tumors, cisplatin or BGB combos (AID 1671449; in the data active means inhibition above about 80%;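 further: cells exposed for 96 hours; 0% = vehicle DMSO and 100% = killing by high DMSO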); details: LFS_MB_P medulloblastoma cells
[5] = HDN33 neuroblastoma growth inhibition, cell-based, chromothripsis tumors, cisplatin or BGB combos (AID 1671450; in the data active means inhibition above about 80%;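 further: cells exposed to compound for four days; 0% = vehicle DMSO and 100% = cell killing by high DMSO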); details: HDN33 neuroblastoma cells, stronger effect = higher value
[6] = ICB984 medulloblastoma cell growth inhibition, synergistic combos for chromothripsis tumors, cisplatin or BGB combos (AID 1671451; call rule not given here;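 further: cells exposed for 96 hours before readout; 0% = vehicle DMSO and 100% = killing by high DMSO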); details: ICB984 medulloblastoma cells, drug combinations, stronger effect = higher value
[7] = LFS_MB_1R medulloblastoma cell growth inhibition, synergistic combos for chromothripsis tumors, cisplatin or BGB combos (AID 1671452; in the data active means inhibition above about 80%;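 further: cells exposed for 96 hours before readout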); details: LFS_MB_1R medulloblastoma cells, stronger effect = higher value
[8] = HTB85 osteosarcoma cell growth inhibition, synergistic combos for chromothripsis tumors, BGB or cisplatin IC20 combos (AID 1671453; in the data active means inhibition above about 80%;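 further: cells exposed for 96 hours before readout; 0% = vehicle DMSO and 100% = high DMSO killing control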); details: HTB85 osteosarcoma cells, drug combinations, stronger effect = higher value
[9] = CRL2098 osteosarcoma cell growth inhibition, synergistic combos for chromothripsis tumors, BGB or cisplatin IC20 combos (AID 1671454; in the data active means inhibition above about 80%;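 further: cells exposed for 96 h before readout; 0% = vehicle DMSO and 100% = killing by high DMSO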); details: CRL2098 osteosarcoma cells, drug combinations, stronger effect = higher value
[10] = HD-MB03 medulloblastoma cell growth inhibition, synergistic combos for chromothripsis tumors, BGB or cisplatin IC20 combos (AID 1671455; in the data active means inhibition above about 83%;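 further: 0% = vehicle DMSO and 100% = high DMSO as cytotoxic control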); details: HD-MB03 medulloblastoma cells, stronger effect = higher value
[11] = UWB1.289 ovarian carcinoma cell growth inhibition, synergistic combos for chromothripsis tumors, BGB or cisplatin combos (AID 1671456; in the data active means inhibition above about 80%;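 further: cells exposed to compound for four days; 0% = vehicle DMSO and 100% = killing by high DMSO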); details: UWB1.289 ovarian carcinoma cells, stronger effect = higher value
[12] = LFS_MB_2R medulloblastoma cell growth inhibition, synergistic combos for chromothripsis tumors, cisplatin combos (AID 1671457; in the data active means inhibition above about 80%;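 further: cells exposed to compound for four days before readout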); details: LFS_MB_2R medulloblastoma cells, stronger effect = higher value
[13] = MDA-MB-436 breast carcinoma cell growth inhibition, synergistic combos for chromothripsis tumors, BGB or cisplatin combos (AID 1671458; call rule not given here;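 further: cells exposed for 96 hours; 0% = vehicle DMSO and 100% = killing by high DMSO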); details: MDA-MB-436 breast carcinoma growth inhibition, drug combinations, stronger effect = higher value
[14] = UWB1.289_BRCA1 ovarian cancer growth, cell-based, BGB or cisplatin combinations (AID 1671459; in the data active means inhibition above about 80%); details: UWB1.289 BRCA1 ovarian carcinoma, drug combinations, stronger effect = higher value
[15] = human astrocyte viability loss, single and combined drugs, cytotoxicity control for chromothriptic childhood tumor combination screen, cell-based, BGB or cisplatin IC20 combos (AID 1671460; in the data active means inhibition above about 80%;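 further: cells exposed to compounds for 96 hours before viability readout; 0% = vehicle and 100% = killing control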); details: Human astrocytes, drug combinations, stronger effect = higher value
[16] = growth inhibition of BT084 medulloblastoma cells, cell-based, ICGC_MB145, cisplatin and BGB IC40 combos (AID 1671461; in the data active means inhibition above about 80%;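 further: cells exposed to drugs for 96 hours; 0% = vehicle DMSO and 100% = high DMSO full killing control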); details: drug combinations, stronger effect = higher value
[17] = growth inhibition of RCMB18 medulloblastoma cells, cell-based, cisplatin and BGB IC40 combos (AID 1671462; in the data active means inhibition above about 80%;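 further: cells exposed to compound for four days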); details: stronger effect = higher value
[18] = growth inhibition of CRL1545 osteosarcoma cells, cell-based, cisplatin and BGB IC20 combos (AID 1671464; in the data active means inhibition above about 80%;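 further: cells exposed to compound for 96 hours before readout; 0% = vehicle DMSO and 100% = high DMSO killing control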); details: stronger effect = higher value
[19] = stronger effect = lower value, cell number ratio, induced over uninduced
[20] = measured here: relative caspase fold change +Dox/-Dox
[21] = measured here: total cells with miR-34 induction, stronger effect = lower value
[22] = measured here: total cells without miR-34 induction
[23] = MELAS cybrid survival, CellTiter-Glo 48 h, stronger effect = higher value
[24] = Rieske KO mouse fibroblast survival, CellTiter-Glo 72 h
[25] = measured here: combination with BGB IC40, at 0.05 µM
[26] = measured here: with BGB IC20 combination, at 0.5 µM
[27] = measured here: with cisplatin IC20 combination, at 0.5 µM
[28] = measured here: combination with cisplatin, at 0.5 µM
[29] = measured here: combination with cisplatin, at 5 µM

CN(C)c1ccc(C(=O)O)cc1
fold change [1, 19]: 0.927 (inactive) | fold change [1, 20]: 0.253 | cell count [1, 21]: 8940 | cell count [1, 22]: 9650 | z-score [2, 23]: -0.46 (inactive) | z-score [2, 24]: 0.0916 | z-score [3]: 0.71 (inactive)

O=S(=O)(O)CCNC1CCCCC1
fold change [1, 19]: 0.931 (inactive) | fold change [1, 20]: 0.147 | cell count [1, 21]: 9490 | cell count [1, 22]: 10200 | z-score [2, 23]: 0.282 (inactive) | z-score [2, 24]: -0.218 | z-score [3]: 0.78 (inactive)

Cc1nn(C)c(C)c1-c1ccnc(N(C)Cc2cc(-c3ccccn3)no2)n1
fold change [1, 19]: 0.81 (inactive) | fold change [1, 20]: 1.13 | cell count [1, 21]: 6820 | cell count [1, 22]: 8420 | z-score [2, 23]: -0.553 (inactive) | z-score [2, 24]: 0.716 | z-score [3]: -0.45 (inactive)

O=C(Nc1n[nH]c(Cc2ccccc2)n1)N1CCN(c2ncccn2)CC1
fold change [1, 19]: 0.879 (inactive) | fold change [1, 20]: 0.976 | cell count [1, 21]: 8590 | cell count [1, 22]: 9760 | z-score [2, 23]: -0.0698 | z-score [2, 24]: 4 | z-score [3]: 0.005 (inactive)

Nc1ccn(C2CCC(CO)O2)c(=O)n1 (stereo unspecified)
fold change [1, 19]: 0.958 (inactive) and 0.921 (inactive) | fold change [1, 20]: 1.84 and 0.793 | cell count [1, 21]: 9800 and 8610 | cell count [1, 22]: 10200 and 9350 | z-score [2, 23]: -0.101 (inactive) | z-score [2, 24]: 0.566 | z-score [3]: 0.445 (inactive) | inhibition ([4]; at 0.5 µM, stronger effect = higher value): -21% (inactive) | inhibition ([4]; measured here: combination with BGB IC20, at 0.005 µM): -12.9% | inhibition ([4]; measured here: combination with BGB IC40, at 0.005 µM): 8.5% | inhibition [4, 25]: -10.6% | inhibition ([4]; measured here: combination with cisplatin, at 0.5 µM, stronger effect = higher value): -35% | inhibition ([4]; measured here: combination with cisplatin, at 5 µM, stronger effect = higher value): -13% | inhibition ([5]; BGB combo, at 5 µM): -33.4% | inhibition ([5]; at 0.5 µM): -28.1% (inactive) | inhibition ([5]; cisplatin combo, at 5 µM): -14% | inhibition [5, 26]: -28.7% | inhibition [5, 27]: -15.2% | inhibition ([5]; single agent, at 5 µM): -52.9% | inhibition ([6]; BGB IC20 combo, at 0.005 µM): -1.06% | inhibition ([6]; BGB IC40 combo, at 0.005 µM): -15.6% | inhibition ([6]; BGB IC40 combo, at 0.05 µM): -24.6% | inhibition ([6]; at 0.5 µM): -11.4% (inactive) | inhibition ([6]; cisplatin combo, at 0.05 µM): -24.6% | inhibition ([6]; cisplatin combo, at 0.5 µM): -24.3% | inhibition ([6]; cisplatin combo, at 5 µM): 15.2% | inhibition ([6]; measured here: 5 uM single agent, at 5 µM): -2.52% | inhibition ([7]; at 0.5 µM): -18.2% (inactive) | inhibition [7, 25]: -11.6% | inhibition [7, 28]: -19.1% | inhibition [7, 29]: -44% | inhibition ([8]; at 0.5 µM): -28.2% (inactive) | inhibition ([8]; measured here: with BGB IC20, at 0.5 µM): -29.8% | inhibition ([8]; measured here: with BGB IC20, at 5 µM): -10% | inhibition ([8]; measured here: with cisplatin IC20, at 0.5 µM): -43.4% | inhibition ([8]; measured here: with cisplatin IC20, at 5 µM): -30.1% | inhibition ([8]; single agent, at 5 µM): -16.7% | inhibition ([9]; at 0.5 µM): -61.6% (inactive) | inhibition ([9]; measured here: combination with BGB at IC20, at 0.5 µM): -74.6% | inhibition ([9]; measured here: combination with cisplatin at IC20, at 0.5 µM): -68.6% | inhibition ([10]; at 0.5 µM): -9.09% (inactive) | inhibition ([10]; measured here: combo with BGB at IC20, at 0.5 µM): -13.9% | inhibition ([10]; measured here: combo with cisplatin at IC20, at 0.5 µM): -16.6% | inhibition ([11]; at 0.5 µM): 7.61% (inactive) | inhibition ([11]; measured here: inhibition with BGB combination, at 0.05 µM): -29.4% | inhibition ([11]; measured here: inhibition with cisplatin combination, at 0.05 µM): -3.05% | inhibition ([12]; at 0.5 µM): -6.12% (inactive) | inhibition [12, 28]: 0.862% | inhibition [12, 29]: 2.6% | inhibition ([13]; at 0.5 µM): -21.2% (inactive) | inhibition ([13]; measured here: BGB combination, at 0.5 µM): -29.5% | inhibition ([13]; measured here: BGB combination, at 5 µM): -21.7% | inhibition ([13]; measured here: cisplatin combination, at 0.5 µM): -25.6% | inhibition ([13]; measured here: cisplatin combination, at 5 µM): -2.99% | inhibition ([14]; BGB combination, concentration series, at 5 µM): -17.4% | inhibition ([14]; at 0.5 µM): -16.8% (inactive) | inhibition ([14]; cisplatin combination, concentration series, at 5 µM): -7.33% | inhibition ([15]; at 0.5 µM): -3.66% (inactive) | inhibition ([15]; measured here: combo with BGB IC20, at 0.5 µM): 2.88% | inhibition ([15]; measured here: combo with cisplatin IC20, at 0.5 µM): -17% | inhibition ([16]; at 0.5 µM): -0.679% (inactive) | inhibition ([16]; cisplatin combination, at 0.5 µM): -0.865% | inhibition ([16]; cisplatin combination, at 5 µM): -52% | inhibition ([16]; measured here: BGB IC40 combination 0.05 uM, at 0.05 µM): 24% | inhibition ([16]; single agent, at 5 µM): -28.3% | inhibition ([17]; at 0.5 µM): -1.7% (inactive) | inhibition ([17]; cisplatin combo, at 5 µM): 11.7% | inhibition ([17]; measured here: BGB IC40 combination, at 0.05 µM): -6.98% | inhibition [17, 28]: -10.2% | inhibition ([17]; single agent, at 5 µM): -30.2% | inhibition ([18]; at 0.5 µM): -50% (inactive) | inhibition [18, 26]: -14.8% | inhibition [18, 27]: -67.7% | inhibition ([18]; single agent, at 0.05 µM): 32.2% | inhibition ([18]; single agent, at 5 µM): 11.1%

Cc1cc(-c2cccc3cccnc23)nc(N)n1
fold change [1, 19]: 0.914 (inactive) | fold change [1, 20]: 1.55 | cell count [1, 21]: 9030 | cell count [1, 22]: 9880 | z-score [2, 23]: -0.012 (inactive) | z-score [2, 24]: -0.264 | z-score [3]: -0.525 (inactive)

NC(=O)NC(CCC(=O)O)C(=O)O (stereo unspecified)
fold change [1, 19]: 0.857 (inactive) | fold change [1, 20]: 0.229 | cell count [1, 21]: 8940 | cell count [1, 22]: 10400 | z-score [2, 23]: 0.385 (inactive) | z-score [2, 24]: -0.000429 | z-score [3]: 0.4 (inactive)

O=C(NCCc1ccco1)c1cc(C2CC2)[nH]n1
fold change [1, 19]: 0.916 (inactive) | fold change [1, 20]: 1.14 | cell count [1, 21]: 9380 | cell count [1, 22]: 10200 | z-score [2, 23]: 0.356 (inactive) | z-score [2, 24]: 0.504 | z-score [3]: -0.495 (inactive)

O=S(=O)(Nc1cc(-c2cccs2)nn1-c1ccc(F)cc1)c1cccc(F)c1
fold change [1, 19]: 0.903 (inactive) | fold change [1, 20]: 0.956 | cell count [1, 21]: 7390 | cell count [1, 22]: 8190 | z-score [2, 23]: 0.0617 (inactive) | z-score [2, 24]: 0.524 | z-score [3]: -1.46 (inactive)

CCn1nccc1NC(=O)Cn1cc(-c2ccc(C(=O)N3CCCC3)cn2)cn1
fold change [1, 19]: 0.832 (inactive) | fold change [1, 20]: 1.64 | cell count [1, 21]: 7850 | cell count [1, 22]: 9430 | z-score [2, 23]: 0.812 (inactive) | z-score [2, 24]: -0.539 | z-score [3]: -0.57 (inactive)

CN(C)CCC=C1c2ccccc2COc2ccc(CC(=O)O)cc21
fold change [1, 19]: 0.912 (inactive) and 0.919 (inactive) | fold change [1, 20]: 1.41 and 0.942 | cell count [1, 21]: 9480 and 9680 | cell count [1, 22]: 10400 and 10500 | z-score [2, 23]: -0.314 (inactive) | z-score [2, 24]: 0.569 | z-score [3]: 1.25 (inactive)

COc1ccc(CC(N)=O)cc1
fold change [1, 19]: 0.918 (inactive) | fold change [1, 20]: 0.564 | cell count [1, 21]: 8020 | cell count [1, 22]: 8730 | z-score [2, 23]: 0.385 (inactive) | z-score [2, 24]: 0.663 | z-score [3]: -0.175 (inactive)

Cc1nn(C)cc1-c1ccnc(N2CCCN(c3ccccc3)CC2)n1
fold change [1, 19]: 0.823 (inactive) | fold change [1, 20]: 0.527 | cell count [1, 21]: 5610 | cell count [1, 22]: 6820 | z-score [2, 23]: -1.06 | z-score [2, 24]: 3.98 | z-score [3]: 2.46 (active)

O=S(=O)(O)CCCN1CCOCC1
fold change [1, 19]: 0.928 (inactive) | fold change [1, 20]: 0.665 | cell count [1, 21]: 8750 | cell count [1, 22]: 9420 | z-score [2, 23]: 0.595 (inactive) | z-score [2, 24]: -0.353 | z-score [3]: 0.105 (inactive)
